Laboratory results reported in article PMC5540273 (PLoS ONE, 2017).

These compounds were tested on CDK9. Conditions: concentration: 1 μM, replicates: in singlicate; n = 1.
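Note: KINOMEscan kinase panel screen.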

Nc1nc(-c2nccs2)c(-c2ccnc3ccccc23)s1 [GW693542] and Cn1ccc2ncnc(Oc3ccc(Nc4nc5ccccc5[nH]4)cc3)c21 are the same in “%Inh” value: 0% for the first, 0% for the second.

CC1=C(C(=O)Nc2cc3cn[nH]c3cc2F)C(c2ccc(C(F)(F)F)cc2)CC(=O)N1 (centres unmarked) [GSK429286] and Cc1cccc(-c2nc(Nc3ccc4[nH]ncc4c3)c3ccccc3n2)n1 [GW857175] are the same in “%Inh” value: 0% for the first, 0% for the second.

Compared with Cc1cc(NCC(c2ccccc2)c2ccccc2)nc(NCc2ccc(C(F)(F)F)cc2)n1 [GW497681], COC(=O)c1c(-c2ccccc2)c2cc(OC)ccc2c(=O)n1Cc1ccccc1 is higher in “%Inh” value: 0% for the first, 9% for the second.

COc1cc(Nc2nccc(N3CCC(NC(=O)Nc4cc(C)ccc4C)C3)n2)cc(OC)c1OC (centres unmarked) [GSK1379762] and Cl.NC(=O)c1cccc(Nc2nccc(Nc3ccc(Oc4cccc(Cl)c4)c(Cl)c3)n2)c1 [GW659008] are the same in “%Inh” value: 0% for the first, 0% for the second.

O=C(Nc1ccccc1)Nc1cccc(Oc2ccc3nccn3n2)c1 and Cl.O=C(Nc1cccc(-c2nn3ncccc3c2-c2ccnc(Nc3cccnc3)n2)c1)c1c(F)cccc1F [GSK312879] are the same in “%Inh” value: 0% for the first, 0% for the second.

CCn1c(-c2ccccn2)nc2cnccc21 [SB-736398] and COc1ccc2nc(-c3cccc(C)n3)nc(Nc3ccncc3)c2c1 [GSK204919] are the same in “%Inh” value: 0% for the first, 0% for the second.

CC(C)(C)c1ccc(C(=O)Nc2cn3cc(Cl)ccc3n2)cc1 and Cc1ccccc1-n1cnc2c(N)ncnc21 [SKF-97510] are the same in “%Inh” value: 0% for the first, 0% for the second.
